According to PubChem BioAssay (Tox21):
Unmarked numbers belong to inactive results. Where a call stands in place of a potency, no number is given. Activity calls are given as the source filed them. Calls come from the whole dose curve; as a rule, active = well fitted curve in the direction sought with a large enough effect in the repeat runs; inconclusive = weak or mixed curves; inactive = flat fitted curve, though single readings scatter.

Assay: qHTS assay to test for compound auto fluorescence at 460 nm (blue) in HEK293 cell free culture (AID 720681)
Settings: cell-free medium, autofluorescence 405/460 nm (blue); series mostly up to 91.3 µM; fluorescence, % of fluorescent control: at the top concentration
Description: U.S. Tox21 Program National Center for Advancing Translational Sciences [NCATS] NIH Chemical Genomics Center [NCGC] U.S. Environmental Protection Agency [EPA] National Institutes of Environmental Health Sciences [NIEHS] National Toxicology Program [NTP] U.S. Food and Drug Administration [FDA] Tox21 Assay Overview: Compound auto fluorescence often interferes with screening of the compound library against various biological targets and signaling pathways. Some of these compounds may have fluorophoric properties. Such properties may interfere with the assay outputs resulting in false positives and/or negatives. To decrease such complications and ensure the compound activities are relevant in terms of biological response, the Tox21 10K compound library was screened for auto fluorescence. From the fluorophores used as reporter signals in our screening assays, the auto fluorescence equivalencies of compounds against three fluorophores have been evaluated: Triamterene, Fluorescein and Rose Bengal sodium for blue, green and red fluorescence, respectively. The fluorescence intensities were measured using Excitation/Emission wavelengths at 405/460nm, 485/535nm and 540/590nm for blue, green and red labels, respectively. This assay includes the blue fluorescence data.
Tox21 Assay Protocol Summary: 5 uL of culture medium (DMEM containing 10% FBS) per well was dispensed into black wall/clear bottom 1536-well plates using a Multidrop Combi Dispenser (ThermoFisher Scientific, Waltham, MA). After 23 nL compound or DMSO vehicle was transferred into assay plate by a pintool work station (Kalypsys, San Diego, CA), fluorescence intensities in the assay plates were measured by an Envision (PerkinElmer, Shelton, CT) plate reader using three labels for measuring blue, green and red fluorescence at […] 460, 535 and 590nm respectively.

| SMILES | Potency | fluorescence, % of fluorescent control |
| --- | --- | --- |
| COc1ccc2c(c1)c(CC(=O)O)c(C)n2C(=O)c1ccc(Cl)cc1 | inactive | – |
| CCOC(N)=O | inactive | – |
| CN(N=O)C(=O)N[C@@H]1[C@@H](O)[C@H](O)[C@@H](CO)O[C@@H]1O | inactive | – |
| CCCCCCCCCCCC[N+](C)(C)Cc1ccccc1 | inactive | – |
| CCCCOC(=O)c1ccc(O)cc1 | inactive | – |
| O=C1NC(=O)C(c2ccccc2)(c2ccccc2)N1 | inactive | – |
| CN1CCc2cccc3c2[C@H]1Cc1ccc(O)c(O)c1-3 | inactive | – |
| O=C(O)CC(O)C(=O)O (stereo not given) | inactive | – |
| Oc1ccccc1 | inactive | – |
| CCCc1cc(=O)[nH]c(=S)[nH]1 | inactive | – |
| CCOc1ccc(NC(C)=O)cc1 | inactive | – |
| CCCCCCc1ccc(O)cc1O | inactive | – |
| NS(=O)(=O)c1cc2c(cc1Cl)NCNS2(=O)=O | inactive | – |
| COc1cccc(O)c1O | – | 0.0208% [at 95.7 µM] |
| O=CC(=O)c1ccccc1 | – | -0.067% |
| F[B-](F)(F)F | inactive | – |
| Cc1c(C(=O)O)c(O)cc2c1C(=O)c1c(O)c([C@@H]3O[C@H](CO)[C@@H](O)[C@H](O)[C@H]3O)c(O)c(O)c1C2=O | inactive | – |
| CC(O)(P(=O)(O)O)P(=O)(O)O | inactive | – |
| Cc1ccc(S(=O)(=O)O)cc1 | inactive | – |
| Cc1cc(C)nc(NS(=O)(=O)c2ccc(N)cc2)n1 | inactive | – |

| SMILES | Potency | fluorescence, % of fluorescent control |
| --- | --- | --- |
| C=C1CC[C@H](O)C/C1=C\C=C1/CCC[C@]2(C)[C@@H]([C@H](C)CCCC(C)C)CC[C@@H]12 | inactive | – |
| CN(C)C(=O)Nc1ccc(Cl)c(Cl)c1 | inactive | – |
| O=C(Nc1ncc([N+](=O)[O-])s1)c1cccs1 | – | 0.0013% [at 46 µM] |
| O=C1OC2(c3ccccc31)c1cc(Br)c(O)c(Br)c1Oc1c2cc(Br)c(O)c1Br | inactive | – |
| CCCCCCCC(=O)OCC(COC(=O)CCCCCCC)OC(=O)CCCCCCC | inactive | – |
| CC(=O)CCC(=O)O | inactive | – |
| CC12CCC(CC1)C(C)(C)O2 | inactive | – |
| NC1CCCCC1 | inactive | – |
| NC(=O)c1cccnc1 | inactive | – |
| CC1(C)O[C@@H]2C[C@H]3[C@@H]4CCC5=CC(=O)C=C[C@]5(C)[C@@]4(F)[C@@H](O)C[C@]3(C)[C@]2(C(=O)CO)O1 | inactive | – |
| NC(CO)(CO)CO | inactive | – |
| CN(C)CCOC(C)(c1ccccc1)c1ccccn1 (stereo not given) | inactive | – |
| Nc1ccc(S(N)(=O)=O)cc1 | inactive | – |
| Nc1c2c(nc3ccccc13)CCCC2 | inactive | – |
| Cc1ncc([N+](=O)[O-])n1C | inactive | – |
| CN[C@H]1CC[C@@H](c2ccc(Cl)c(Cl)c2)c2ccccc21 | – | 0.0587% [at 46 µM] |
| CN1[C@@H]2CC(OC(=O)[C@H](CO)c3ccccc3)C[C@H]1[C@@H]1O[C@@H]12 (stereo not given in full) | inactive | – |
| CS(=O)(=O)OCCCCOS(C)(=O)=O | inactive | – |
| CCCCC1(COC(=O)CCC(=O)O)C(=O)N(c2ccccc2)N(c2ccccc2)C1=O | inactive | – |
| CC1(C)S[C@@H]2[C@H](NC(=O)[C@H](N)c3ccccc3)C(=O)N2[C@H]1C(=O)O | inactive | – |
